Rows were chosen to be rich in hits. Some 5.9% of all compounds tested hit in one or more screens of this group.
HepG2 tox: HepG2 cytotoxicity, counter-screen for TGF-b inhibitors | HepG2 CAGA-GFP viability, ATP luminescence, 18 h | Potency, µM (highest dose often 46.1 µM), for inactives: at the highest dose activity change, negative = cytotoxicity, hits mostly cytotoxic | actives 0.76% (n = 410,000) | AID 588856
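CellTiter-Glo luminescence gave cytotoxicity after 18 hours at 37 degrees C. The cells were HepG2 CAGA-GFP in 1% FBS DMEM, stimulated with 500 pg/mL TGF-beta after compound addition. %Activity was normalised to no-cell wells (complete cell-killing) and DMSO (no toxicity), and curves were fitted and classified.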
ATXN viability: reduces viability in counter-screen for ATXN expression inhibitors; S2 cells (HEK-293 line with an ATXN2-luciferase reporter) viability, CellTiter-Fluor protease fluorescence, 24 h; Potency, µM (highest dose often 56.7 µM), most hits filed as cytotoxic; actives 0.49% (n = 400,000); AID 651635; further: nearly all actives have a fitted effect of over 40% in size
KB-V1 cytotox: KB-V1 MDR subline cytotoxicity | AID 1347076 | Potency, µM (doses to about 46.1 µM), actives largely listed as cytotoxic | actives 3.4% (n = 400,000) | KB-V1 MDR cells viability, CellTiter-Glo, 72 h; further: on the % scale 0 is the no-effect control and ±100 the full control effect; nearly all actives have a fitted effect of over 60% in size
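Cells of the MDR subline KB-V1 are plated, dosed with compound at multiple concentrations, and incubated 72 h at 37 degrees C; CellTiter-Glo is then added and luminescence read after 10 min.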
KB-3-1 cytotox: kills parental KB-3-1 adenocarcinoma cells. AID 1347075. KB-3-1 viability, CellTiter-Glo ATP luminescence, 72 h. actives 1.4% (n = 400,000). Potency, µM (titrated, usually from 46.1 µM), hits mostly cytotoxic; further: on the % scale 0 is the no-effect control and ±100 the full control effect; nearly all actives have a fitted effect of over 60% in size
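Using CellTiter-Glo luminescence, growth of non-resistant KB-3-1 adenocarcinoma cells is assessed 72 h after pin-tool compound addition at 37 °C. Normalized responses across the concentration series yield fitted curves.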
TGFb inhibitor: blocks TGF-b signaling; AID 588855; HepG2 CAGA-GFP TGF-b/SMAD3 reporter, GFP fluorescence, 18 h; TGF-beta stimulated, 500 pg/mL final; actives 1.2% (n = 410,000); Potency, µM (titrated, usually from 46.1 µM), for inactives: at the highest dose activity, negative = inhibition, most hits filed as inhibitors; further: on the % scale 0 is the no-effect control and ±100 the full control effect; nearly all actives have a fitted effect of over 65% in size
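Read-out: total well GFP (ex488/em500-530) summed from mean per-cell fluorescence. Cells: HEPG2 CAGA-GFP, 1% FBS DMEM, 18 h at 37 degrees C with 500 pg/mL final TGF-beta. Unstimulated wells served as the full-inhibition control; stimulated DMSO wells = 0%.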
ATXN2 expr inh: ATXN2 expression inhibition | Potency, µM (top dose mostly 57 µM), for the others: top-dose activity change, negative = inhibition, usual class: inhibitors | HEK-293 ATXN2-luciferase reporter, luminescence, 24 h | actives 0.72% (n = 360,000) | AID 1745845; further: on the % scale 0 is the no-effect control and ±100 the full control effect; nearly all actives have a fitted effect of over 55% in size
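ATXN2-luciferase reporter cells (luciferase flanked by upstream and downstream ATXN2 gene portions) were treated 24 h at 37 °C with compounds at up to 57 uM. SteadyGlo luminescence gave expression; GF-AFC fluorescence gave viability.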
Active calls of the source: *; i = inactive; ? = inconclusive; · = no result shown; [ ] = dose if it differs, or a comment. The call rests on the fitted dose curve; in most records, active means well fitted curve in the direction sought with a large enough effect; inconclusive means small, poorly fitted or top-dose-only effect, or another doubt; inactive means no such curve, though single readings can be large; an effect the other way counts as inactive or inconclusive. Potency means the concentration at half of the fitted maximal effect.

SMILES	HepG2 tox	ATXN viability	KB-V1 cytotox	KB-3-1 cytotox	TGFb inhibitor	ATXN2 expr inh
O=C(COc1ccccc1)N[C@@H]1c2ccccc2CC[C@@H]1OCc1ccccc1	-16.1%	i	i	i	-26.6%	-3.2%
CCOC(=O)C(C)Sc1ccc2nnc(-c3ccc(OCC)cc3)n2n1 (stereo not given)	-0.3%	·	?	?	5.5%	·
CCCCCc1cc(=O)oc2c(C(CCN3CCCC3)c3cc(OC)c(OC)c(OC)c3)c(OC)cc(OC)c12 (stereo not given)	15.8µM*	·	i	?	?	?
COc1cc2nc(NCc3ccccc3Cl)n3nc(-c4cccnc4)nc3c2cc1OC	-0.9%	·	·	·	-15.7%	·
O=C(c1ccc(Nc2nc3ccccc3n3nnnc23)cc1)N1CCN(c2ccc(F)cc2)CC1	0.3%	i	i	i	-26.8%	15.2%
O=C(Cc1ccccc1)Nn1c(-c2ccccc2)nc2ccccc2c1=O	-3.9%	i	18.4µM*	i	-4.0%	10.9%
FC(F)(F)c1ccccc1Cc1c(C2CCCCC2)nc2ccc(Cl)cn12	-31.1%	17.8µM*	i	i	?	?
N#C/C(=C\c1coc2ccc(O)cc2c1=O)C(=O)Nc1nc2ccccc2s1	11.2µM*	?	i	i	?	·
CCn1nc(C(=O)Nc2nc(-c3ccccn3)cs2)c2ccccc2c1=O	-37.8%	·	i	i	?	·
Nc1c(N=Nc2ccccc2F)c(=O)[nH]n1-c1ccccc1	-18.7%	i	i	i	?	2.1%
COc1ccc(C(=O)c2cnc3ccc(C)cc3c2S(=O)(=O)c2ccccc2)cc1	-13.9%	?	?	i	10.3%	?
COC1C=COC2(C)Oc3c(C)c(O)c4c(O)c(c(CN5CCN(C)CC5)c(O)c4c3C2=O)NC(=O)C(C)=CC=CC(C)C(O)C(C)C(O)C(C)C(OC(C)=O)C1C (stereo not given)	8.0%	i	i	i	-9.3%	14.7%
CCOC(=O)CSC1=C(C#N)C(c2ccc(C)s2)CC(=O)N1 (stereo not given)	-30.7%	i	1.84µM*	5.17µM*	?	-25.1%
CC(C)(C)n1ncc2c(=O)n(Cc3ccc(Cl)c(SC(F)(F)F)c3)cnc21	-11.2%	·	·	·	1.4%	·
CCOC(=O)CSc1nc(-c2ccc(C)cc2C)cc(-c2ccccc2)c1C#N	-16.6%	·	·	·	-9.3%	·
C=CC[C@H](CC(=O)N(CCO)Cc1ccccc1)C(=O)N[C@H](COC(=O)[C@H](CC=C)CC(=O)OC(C)(C)C)Cc1ccccc1	1.3%	22.4µM*	i	i	?	-2.3%
COc1cccc(/C=C(/C#N)c2ccc(F)cc2)c1OCc1cccc(C(=O)O)c1	-1.7%	?	i	i	-23.6%	9.8%
CC1(C)CCC(=O)c2ccccc21	-27.0%	i	i	i	25.6%	3.0%
Cc1ccccc1CNC(=O)c1cnc2sc(N3CCC(C)CC3)nn2c1=O	-1.7%	i	i	i	5.3%	-4.3%
NC(=O)c1c(NC(=O)CSc2nnc(Cc3ccccc3)n2Cc2ccco2)sc2c1CCC2	-18.4%	i	14.6µM*	i	?	?
CCCCCc1c(-c2ccc(OC)cc2)ncn1CCc1ccccc1OC	·	·	10.3µM*	?	·	?
N#Cc1ccc(NCCc2ccccn2)c([N+](=O)[O-])c1	-1.4%	?	1.84µM*	8.2µM*	2.1%	·
Cc1cc(C)c2c(c1)C(=O)/C(=C/c1ccc(C(=O)O)cc1)CC2	3.7%	i	i	i	3.5%	59.7%
CCCC(=O)Nc1nc2ccc(S(=O)(=O)N3CCCCC3)cc2s1	-8.3%	?	?	13µM*	-32.6%	-15.9%
O=C(CN1C(=O)CCc2cc(S(=O)(=O)N3CCOCC3)ccc21)NCc1ccccc1	0.0%	i	i	i	?	2.6%
SMILES	HepG2 tox	ATXN viability	KB-V1 cytotox	KB-3-1 cytotox	TGFb inhibitor	ATXN2 expr inh
Cc1nc2ncnn2c(C)c1CCC(=O)NCc1ccc(Cl)cc1	-13.6%	i	?	i	0.6%	3.4%
O=C1CCCC(O)=C1C=NCc1ccccc1	1.2%	i	i	?	-10.2%	4.74µM*
COc1ccc(Cl)cc1NC(=O)c1ccc2nc(Cc3ccccc3)oc2c1	-33.1%	i	i	i	-8.9%	-30.2%
O=C1CN(C(=O)c2c(F)cccc2Cl)C(c2ccc(F)cc2)c2cc(Br)ccc2N1 (stereo not given)	-29.9%	?	i	i	0.0%	?
O=C(Nc1ccccc1)Nc1nnc(-c2ccncc2)s1	·	·	?	18.4µM*	·	·
CC1Oc2ccccc2N(CC(=O)N2CCCc3ccccc32)C1=O (stereo not given)	2.7%	i	i	i	-4.7%	3.6%
COc1cc2c3c(cccc3c1)C(=O)N(CCN1CCCC1)C2=O	19.2%	i	10.3µM*	?	14.1µM*	·
O=C(Cn1ccn(-c2ccc(F)c(F)c2)c(=O)c1=O)c1ccc(F)cc1	-21.8%	·	·	·	-1.9%	·
O=C(COc1ccccc1C(=O)OCC(=O)Nc1cccc2ccccc12)Nc1ccc(Br)cc1	1.8%	·	i	i	7.0%	·
O=C(c1nn(Cc2ccccc2)c(=O)c2ccccc12)N1CCc2ccccc2C1	8.3%	i	?	i	?	-7.4%
COc1ccc(NS(=O)(=O)c2ccc(SC)cc2)c(OC)c1	-20.3%	i	18.4µM*	i	3.6%	-9.4%
COC(=O)C(C)N1C(=O)S/C(=C/c2cc(C)n(C(C)C)c2C)C1=O (stereo not given)	-28.6%	i	4.11µM*	?	-16.8%	4.2%
CCCCN(C)CCNC(=O)c1ccc2c(=O)n(CCc3ccccc3)c(=O)[nH]c2c1	-3.5%	i	i	i	1.1%	9.8%
COc1ccc(C(=O)N2c3ccccc3C(=O)OC2c2ccc3c(c2)OCO3)cc1 (stereo not given)	-13.8%	i	i	i	37.5%	23.4%
COc1ccccc1-n1c(-c2ccccc2)c[nH]c1=S	-9.9%	?	i	i	-8.0%	-20.8%
O=C1CC(/C=C/c2ccccc2)=Nc2ccccc2N1	-1.9%	i	?	?	?	42.4%
